Source: PubChem BioAssay AID1159580 (chemical genetic matrix, 2015)
Among all 5,500 compounds or so, about 2,000 (36%) were called active. Roughly 18% stayed inconclusive and do not appear here. The list shows a part of the results. Unmarked numbers belong to inactive results. Rule as the data show it: active = normalized growth mostly below about 0.91 (no sharp cut-off); inconclusive = no clear call, values can overlap the other calls; inactive = mostly above about 0.92.

Assay: chemical genetic growth profiling, strain panel (AID 1159580);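 also: tested at 20 µM; growth read once vehicle control cultures reached saturation at 30 °C; 1 = growth at the plate median or of vehicle wells; lower values mean less growth of the strain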
Settings: S. cerevisiae deletion strains, growth OD
[1] = locus YAR019C, strain CDC15, hits give low values
[2] = locus YBL105C, strain PKC1, hits give low values
[3] = locus YBR135W, strain CKS1, hits give low values
[4] = locus YBR136W, strain MEC1, hits give low values
[5] = locus YBR160W, strain CDC28, hits give low values
[6] = locus YDL017W, strain CDC7, hits give low values
[7] = locus YDL028C, strain MPS1, hits give low values
[8] = locus YDL101C, strain DUN1, hits give low values
[9] = locus YDL108W, strain KIN28, hits give low values
[10] = locus YDL132W, strain cdc53, hits give low values
[11] = locus YDL214C, strain PRR2, hits give low values
[12] = locus YDR052C, strain DBF4, hits give low values
[13] = locus YDR054C, strain cdc34, hits give low values
[14] = locus YDR226W, strain ADK1, hits give low values
[15] = locus YDR477W, strain SNF1, hits give low values
[16] = locus YER123W, strain YCK3, hits give low values
[17] = locus YER133W, strain GLC7, hits give low values
[18] = locus YFL009W, strain cdc4, hits give low values
[19] = locus YFL029C, strain CAK1, hits give low values
[20] = locus YFR003C, strain YPI1, hits give low values
[21] = locus YFR019W, strain FAB1, hits give low values
[22] = locus YFR028C, strain CDC14, hits give low values
[23] = locus YGR040W, strain KSS1, hits give low values
[24] = locus YGR052W, strain FMP48, hits give low values
[25] = locus YGR092W, strain DBF2, hits give low values
[26] = locus YHR030C, strain SLT2, hits give low values
[27] = locus YHR079C, strain IRE1, hits give low values
[28] = locus YHR082C, strain KSP1, hits give low values
[29] = locus YHR205W, strain SCH9, hits give low values
[30] = locus YIL147C, strain SLN1, hits give low values
[31] = locus YJL095W, strain BCK1, hits give low values
[32] = locus YJL128C, strain PBS2, hits give low values
[33] = locus YJL157C, strain FAR1, hits give low values
[34] = locus YJR016C, strain ILV3, hits give low values
[35] = locus YJR066W, strain TOR1 (second series), hits give low values
[36] = locus YJR066W, strain TOR1, hits give low values
[37] = locus YKL048C, strain ELM1, hits give low values
[38] = locus YKL067W, strain YNK1, hits give low values
[39] = locus YKL101W, strain HSL1, hits give low values
[40] = locus YKL193C, strain SDS22, hits give low values
[41] = locus YKL203C, strain TOR2, hits give low values
[42] = locus YLR113W, strain HOG1, hits give low values
[43] = locus YLR133W, strain CKI1, hits give low values
[44] = locus YLR403W, strain SFP1, hits give low values
[45] = locus YML070W, strain DAK1, hits give low values
[46] = locus YMR001C, strain CDC5, hits give low values
[47] = locus YMR205C, strain PFK2 (second series), hits give low values
[48] = locus YMR277W, strain FCP1, hits give low values
[49] = locus YNL006W, strain LST8, hits give low values
[50] = locus YNL020C, strain ARK1, hits give low values
[51] = locus YNL161W, strain CBK1, hits give low values
[52] = locus YNL183C, strain NPR1, hits give low values
[53] = locus YNL207W, strain RIO2, hits give low values
[54] = locus YNL222W, strain SSU72, hits give low values
[55] = locus YNL307C, strain MCK1 (second series), hits give low values
[56] = locus YOL078W, strain AVO1, hits give low values
[57] = locus YOL136C, strain PFK27, hits give low values
[58] = locus YOR061W, strain CKA2, hits give low values
[59] = locus YOR119C, strain RIO1, hits give low values
[60] = locus YOR231W, strain MKK1, hits give low values
[61] = locus YOR329C, strain SCD5, hits give low values
[62] = locus YPL031C, strain PHO85, hits give low values
[63] = locus YPL153C, strain RAD53, hits give low values
[64] = locus YPL204W, strain HRR25, hits give low values
[65] = locus YPL209C, strain IPL1, hits give low values
[66] = locus YPL256C, strain CLN2, hits give low values
[67] = locus YPR025C, strain CCL1, hits give low values
[68] = locus YPR106W, strain ISR1, hits give low values
[69] = locus YPR111W, strain DBF20, hits give low values
[70] = strain NNK1, hits give low values
[71] = strain TSCII, hits give low values

For CC(C)(C)NCC(O)COc1cccc2[nH]c(=O)[nH]c12 (stereo not given), the normalized growth (locus YAL040C, strain CLN3, hits give low values) was 1.02, the normalized growth (locus YCL061C, strain MRC1 (second series), hits give low values) was 1.01 and the normalized growth (locus YDR150W, strain NUM1, hits give low values) was 1. For the same compound, the normalized growth (locus YDR363W, strain ESC2, hits give low values) was 1.01, the normalized growth (locus YER002W, strain NOP16, hits give low values) was 1.02 and the normalized growth (locus YJR075W, strain HOC1, hits give low values) was 1.01. The normalized growth (locus YMR263W, strain SAP30, hits give low values) was 1, the normalized growth (locus YNL175C, strain NOP13, hits give low values) was 1.03 and the normalized growth (locus YNL197C, strain WHI3, hits give low values) was 1.02. The normalized growth (locus YNL224C, strain SQS1, hits give low values) was 0.991, the normalized growth (locus YNL322C, strain KRE1, hits give low values) was 1.03 and the normalized growth (locus YOR083W, strain WHI5 (second series), hits give low values) was 0.988. It also gave a normalized growth (locus YPL241C, strain CIN2, hits give low values) of 1.
Compound N#C/C(=N/Nc1ccc(F)cc1)S(=O)(=O)c1ccc(Cl)cc1 has a normalized growth [1] of 0.976, a normalized growth [2] of 0.97 and a normalized growth [3] of 0.965. It also gave a normalized growth [4] of 0.969, a normalized growth [5] of 0.965 and a normalized growth [6] of 0.972. For the same compound, the normalized growth [7] was 0.971, the normalized growth [8] was 0.974 and the normalized growth [9] was 0.957. For the same compound, the normalized growth [10] was 0.966, the normalized growth [11] was 0.94 and the normalized growth [12] was 0.964. The normalized growth [13] was 0.976, the normalized growth [14] was 0.963 and the normalized growth [15] was 0.961. For the same compound, the normalized growth [16] was 0.922, the normalized growth [17] was 0.968 and the normalized growth [18] was 0.978. The normalized growth [19] was 0.973, the normalized growth [20] was 0.974 and the normalized growth [21] was 0.912. The normalized growth [22] was 0.959, the normalized growth [23] was 0.94 and the normalized growth [24] was 0.952. It also gave a normalized growth [25] of 0.912, a normalized growth [26] of 0.982 and a normalized growth [27] of 0.993. It also gave a normalized growth [28] of 0.994, a normalized growth [29] of 0.907 and a normalized growth [30] of 0.976. The normalized growth [31] was 0.926, the normalized growth [32] was 0.942 and the normalized growth [33] was 0.953. The normalized growth [34] was 0.977, the normalized growth [35] was 0.924 and the normalized growth [36] was 0.996. It also gave a normalized growth [37] of 0.932, a normalized growth [38] of 0.96 and a normalized growth [39] of 0.93. The normalized growth [40] was 0.978, the normalized growth [41] was 0.99 and the normalized growth [42] was 0.941. For the same compound, the normalized growth [43] was 0.942, the normalized growth [44] was 0.899 and the normalized growth [45] was 0.939. The normalized growth [46] was 0.975, the normalized growth [47] was 0.96 and the normalized growth [48] was 0.979. The normalized growth [49] was 0.989, the normalized growth [50] was 0.946 and the normalized growth [51] was 0.966. For the same compound, the normalized growth [52] was 0.988, the normalized growth [53] was 0.969 and the normalized growth [54] was 0.977. It also gave a normalized growth [55] of 0.912, a normalized growth [56] of 0.97 and a normalized growth [57] of 0.905. For the same compound, the normalized growth [58] was 0.979, the normalized growth [59] was 0.998 and the normalized growth [60] was 0.953. For the same compound, the normalized growth [61] was 0.975, the normalized growth [62] was 0.954 and the normalized growth [63] was 0.956. The normalized growth [64] was 0.904, the normalized growth [65] was 0.975 and the normalized growth [66] was 1.01. The normalized growth [67] was 0.974, the normalized growth [68] was 0.975 and the normalized growth [69] was 0.969. For the same compound, the normalized growth [70] was 0.972 and the normalized growth [71] was 0.966.
With CC(C)(C)c1ccc(N/N=C(\C#N)C(N)=O)cc1 the normalized growth [1] was 0.111 (active), the normalized growth [2] was 0.0972 (active) and the normalized growth [3] was 0.109 (active). The normalized growth [4] was 0.109 (active), the normalized growth [5] was 0.114 (active) and the normalized growth [6] was 0.0979 (active). For the same compound, the normalized growth [7] was 0.117 (active), the normalized growth [8] was 0.115 (active) and the normalized growth [9] was 0.11 (active). The normalized growth [10] was 0.142 (active), the normalized growth [11] was 0.114 (active) and the normalized growth [12] was 0.146 (active). The normalized growth [13] was 0.107 (active), the normalized growth [14] was 0.117 (active) and the normalized growth [15] was 0.103 (active). The normalized growth [16] was 0.104 (active), the normalized growth [17] was 0.133 (active) and the normalized growth [18] was 0.105 (active). For the same compound, the normalized growth [19] was 0.11 (active), the normalized growth [20] was 0.0948 (active) and the normalized growth [21] was 0.103 (active). For the same compound, the normalized growth [22] was 0.108 (active), the normalized growth [23] was 0.108 (active) and the normalized growth [24] was 0.145 (active). For the same compound, the normalized growth [25] was 0.101 (active), the normalized growth [26] was 0.189 (active) and the normalized growth [27] was 0.214 (active). For the same compound, the normalized growth [28] was 0.225 (active), the normalized growth [29] was 0.000939 (active) and the normalized growth [30] was 0.107 (active). For the same compound, the normalized growth [31] was 0.166 (active), the normalized growth [32] was 0.0973 (active) and the normalized growth [33] was 0.112 (active). For the same compound, the normalized growth [34] was 0.101 (active), the normalized growth [35] was 0.0973 (active) and the normalized growth [36] was 0.207 (active). For the same compound, the normalized growth [37] was 0.134 (active), the normalized growth [38] was 0.118 (active) and the normalized growth [39] was 0.103 (active). For the same compound, the normalized growth [40] was 0.109 (active), the normalized growth [41] was 0.112 (active) and the normalized growth [42] was 0.212 (active). For the same compound, the normalized growth [43] was 0.0995 (active), the normalized growth [44] was 0.00739 (active) and the normalized growth [45] was 0.116 (active). For the same compound, the normalized growth [46] was 0.112 (active), the normalized growth [47] was 0.0978 (active) and the normalized growth [48] was 0.105 (active). For the same compound, the normalized growth [49] was 0.0902 (active), the normalized growth [50] was 0.0965 (active) and the normalized growth [51] was 0.112 (active). The normalized growth [52] was 0.135 (active), the normalized growth [53] was 0.102 (active) and the normalized growth [54] was 0.107 (active). For the same compound, the normalized growth [55] was 0.109 (active), the normalized growth [56] was 0.108 (active) and the normalized growth [57] was 0.122 (active). The normalized growth [58] was 0.092 (active), the normalized growth [59] was 0.119 (active) and the normalized growth [60] was 0.249 (active). For the same compound, the normalized growth [61] was 0.101 (active), the normalized growth [62] was 0.103 (active) and the normalized growth [63] was 0.0998 (active). The normalized growth [64] was 0.108 (active), the normalized growth [65] was 0.0972 (active) and the normalized growth [66] was 0.243 (active). For the same compound, the normalized growth [67] was 0.112 (active), the normalized growth [68] was 0.107 (active) and the normalized growth [69] was 0.131 (active). The normalized growth [70] was 0.105 (active) and the normalized growth [71] was 0.106 (active).
